We go through 18 molecules from PubChem BioAssay (EPA / NIEHS).

SMILES strings stand for the structures. Records with an inconclusive call do not appear. Activity calls are given as the source filed them. Rule for the calls: active = hit-call score of the fitted dose curve at least 0.9, where 1 is the maximum; inconclusive = response in the unintended direction; inactive = score below 0.9.

The assay deals with Nucleoli Translocation, AR (gene 367) (UniProt P10275). Put plainly: UPITT_HCI_U2OS_AR_TIF2_Nucleoli_Agonist: University of Pittsburgh U2OS Androgen Receptor-Transcriptional Intermediary Factor 2 (AR-TIF2) Agonism High Content Imaging Assay for Nucleoli Translocation (AID 2283998). The text has this: UPITT_AR_TIF2_PPIB is a cell-based, high-content imaging assay that uses U2OS, a human osteosarcoma cell line, expressing a human androgen receptor fused to red fluorescent protein and the coactivator TIF2 fused to green fluorescent protein. UPITT_HCI_U2OS_AR_TIF2_Nucleoli_Agonist is one of four assay components measured from the UPITT_AR_TIF2_PPIB assay. It is designed to make measurements of red fluorescence localized in the nucleolar region of the cell nucleus as detected with high-content fluorescent imaging.Data from the assay component UPITT_HCI_U2OS_AR_TIF2_Nucleoli_Agonist was analyzed into 1 assay endpoint. This assay endpoint, UPITT_HCI_U2OS_AR_TIF2_Nucleoli_Agonist, was analyzed in the positive analysis fitting direction relative to DMSO as the baseline of activity. Using a type of binding reporter, measures of receptor for gain-of-signal activity can be used to understand the binding at the pathway-level as it relates to the gene AR.
Nucleoli Translocation, AR (gene 367), sequence (P10275 whole entry, looked up, the tested form may be a part): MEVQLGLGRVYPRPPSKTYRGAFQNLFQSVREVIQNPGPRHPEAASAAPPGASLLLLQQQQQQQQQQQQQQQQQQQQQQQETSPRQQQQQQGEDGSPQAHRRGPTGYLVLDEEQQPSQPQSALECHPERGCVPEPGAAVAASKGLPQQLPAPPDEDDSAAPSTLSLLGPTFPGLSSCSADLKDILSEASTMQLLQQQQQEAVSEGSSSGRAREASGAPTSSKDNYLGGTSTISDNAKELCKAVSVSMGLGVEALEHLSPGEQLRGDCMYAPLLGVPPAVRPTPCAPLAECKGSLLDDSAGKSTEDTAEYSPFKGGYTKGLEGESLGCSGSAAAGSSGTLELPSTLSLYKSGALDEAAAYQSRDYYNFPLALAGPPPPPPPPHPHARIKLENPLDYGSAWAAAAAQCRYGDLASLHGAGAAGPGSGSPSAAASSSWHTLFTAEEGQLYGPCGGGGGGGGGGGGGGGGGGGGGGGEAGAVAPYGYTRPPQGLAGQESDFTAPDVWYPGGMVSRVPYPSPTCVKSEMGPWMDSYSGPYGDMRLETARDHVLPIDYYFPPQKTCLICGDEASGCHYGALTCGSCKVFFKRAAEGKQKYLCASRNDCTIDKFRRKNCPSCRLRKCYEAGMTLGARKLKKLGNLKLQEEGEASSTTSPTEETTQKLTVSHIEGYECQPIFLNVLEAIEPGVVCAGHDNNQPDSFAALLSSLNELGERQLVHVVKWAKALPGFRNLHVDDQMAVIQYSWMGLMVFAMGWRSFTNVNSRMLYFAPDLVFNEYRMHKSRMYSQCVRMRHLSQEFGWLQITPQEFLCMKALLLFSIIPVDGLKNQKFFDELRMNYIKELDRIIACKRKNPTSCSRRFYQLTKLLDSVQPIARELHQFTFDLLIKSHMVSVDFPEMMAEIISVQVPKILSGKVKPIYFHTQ
Daughter plates containing 2 uL of 10 mM compounds in DMSO were prepared and replicated from the 384-well Library of Pharmacologically Active Compounds (LOPAC) master plates using the Bravo outfitted with a 384-well transfer head. Aluminum adhesive plate seals were applied with an Abgene Seal-IT 100 (Rochester, NY) plate sealer, and the plates were stored at -20 C in a Matrical MatriMinistore (Spokane, WA) automated compound storage and retrieval system. For screening, LOPAC daughter plates were withdrawn from -20C storage, thawed to ambient temperature, centrifuged 1-2 min at 50 g, and the plate seals were removed before the transfer of 98 uL of serum-free tissue culture medium (SFM) into wells using the BioTek Microflo liquid handler (BioTek, Winooski, VT) to generate a 200 uM intermediate stock concentration of library compounds (2.0% DMSO). The diluted compounds were mixed by repeated aspiration and dispensation using a 384-well P30 dispensing head on the Evolution P3 (EP3) liquid handling platform (PerkinElmer, Waltham, MA) and then 5 uL of diluted compounds was transferred to the wells of assay plates. In the LOPAC screen, compounds were individually tested at a final concentration of 20 uM (0.2% DMSO). After the diluted compounds had been transferred from the daughter plates to the primary HCS assay plates, aluminum adhesive plate seals were applied and the diluted daughter plates were stored frozen at -20C. To confirm active compounds identified in the primary screen, we withdrew the LOPAC daughter plates containing the 200 uM intermediate concentration of library compounds (2.0% DMSO) from -20C storage, thawed them to ambient temperature, centrifuged them for 1-2 min at 50 g, and removed the plate seals. A work list was generated to direct the Multiprobe Janus liquid handling platform (PerkinElmer) to cherry pick 75 uL from the wells of the diluted daughter plates that were flagged active in the primary screen and to reformat these into a 384-well plate hit confirmation daughter plate. Five microliters of primary HCS active compounds was then transferred into triplicate wells of assay plates using a 384-well P30 dispensing head on the Evolution P3 (EP3) liquid handling platform (PerkinElmer). […] Daughter plates containing 2 uL of the serially diluted compounds in DMSO were prepared and replicated from the 384-well serial dilution master plates using the Bravo outfitted with a 384-well transfer head. Aluminum adhesive plate seals were applied and plates were stored at -20C. For testing in the bioassays, daughter plates were withdrawn from -20C storage, thawed to ambient temperature, centrifuged for 1-2 min at 50 g, and the plate seals were removed before the transfer of 38 uL of SFM into wells using the BioTek Microflo liquid handler (BioTek) to generate an intermediate stock concentration of library compounds ranging from 1.95 to 500 uM (5.0% DMSO). […]
As to `O=C1CCCCC1`, the outcome was inactive.
On the same count and under the same terms, with `NCCOCCOCCN` the entry was “inactive”; with `CCOCCOCCO`, “inactive”.
Same read-out and setting: with `CCCCCCCCCC[N+](C)(C)[O-]` the entry was “inactive”; with `Cc1cc(SC2=C(O)C[C@@](CCc3ccc(N)cc3)(C(C)C)OC2=O)c(C(C)(C)C)cc1CO`, “inactive”.
As to `CSc1ccc(Oc2ccc(S(N)(=O)=O)cc2CN(C)C)cc1C`, the AC50 (usually the midpoint of the concentration-response curve, whichever way the signal moves) is 50 µM (active).
On to `Nc1nc(=S)c2[nH]cnc2[nH]1`, for which the molecule was called inactive.
On the same count and under the same terms, with `C#CC(O)C(CC)CCCC` (stereo not drawn) the entry was “inactive”; with `CC1=C(C)S(=O)(=O)CCS1(=O)=O`, “inactive”.
For `O=C(Oc1ccccc1)c1cccc(C(=O)Oc2ccccc2)c1`, the molecule was called inactive.
For the molecule `O=Cc1ccccc1C=O`, the molecule was called inactive.
The same measure, in the same setting: for `Cc1c(C)c2c(c(C)c1O)CCC(C)(COc1ccc(CC3SC(=O)NC3=O)cc1)O2` (stereo not drawn) the value was “inactive”; for `C=CCCCCCCCCCCCC`, “inactive”.
For the molecule `O=C1OC(c2ccc(O)cc2)(c2ccc(O)cc2)c2ccccc21`, the concentration at half-maximal activity (AC50) is 78.7 µM (active).
As for `Cc1ccc(-c2cc(C(F)(F)F)nn2-c2ccc(S(N)(=O)=O)cc2)cc1`, the call was inactive.
Same read-out and setting: for `CC(C)OC(=O)C(C)(C)Oc1ccc(C(=O)c2ccc(Cl)cc2)cc1` the value was “inactive”.
Same read-out and setting: with `CCC(C)N(C)C(=O)c1cc2ccccc2c(-c2ccccc2Cl)n1` (stereo not drawn) the entry was “inactive”; with `CCN(CC)CCOc1ccc(C(=C(Cl)c2ccccc2)c2ccccc2)cc1`, “inactive”.
